In PubChem BioAssay AID463173 (ICCB-Longwood Screening Facility, Harvard Medical School, 2010):
Among all 52,000 compounds or so, about 1,700 (3.3%) were called active. Many of the other results were omitted from the sample, so actives are more common in it than they were. Unmarked numbers belong to inactive results. Rule as the data show it: active = survival mostly below about 52% (no sharp cut-off); inactive = mostly above about 56%.

system: Wild type; test: S. aureus survival, RN4220 and DeltatarO strains – OD600, teichoic acid synthesis inhibitors, primary screen (AID 463173); details: S. aureus RN4220 wild type/DeltatarO growth, OD600, 18 h, stronger effect = lower value, screened at 18.75 µg/mL (by protocol)

Compound | survival
CC(=O)Nc1c(C)nn(-c2ccccc2)c1N1CCC(C(=O)NCc2ccccc2Cl)CC1 | -4% (active)
Cc1cccc(NC(=O)c2ccc3oc(=O)c(S(=O)(=O)c4ccc(F)cc4)cc3c2)c1C | 127%
COc1ccc(CCNC(=O)c2ccc3nc(Cc4ccccc4)oc3c2)cc1OC | 124%
CCCN1CCN(c2ncnc3sc(C(=O)Nc4ccc(N(CC)CC)cc4C)c(C)c23)CC1 | 128%
O=C(O)c1cc(-c2ccccc2)nn1Cc1ccccc1 | 68%
O=C(CCn1cnc2onc(-c3ccc(F)cc3)c2c1=O)N1CCN(c2ccc(F)cc2)CC1 | 98%
O=C(CC1(O)C(=O)N(Cc2ccccc2)c2ccc(Br)cc21)c1ccccc1 (centres undefined) | 30%
COc1ccccc1-c1nc(S(=O)(=O)c2ccc(Cl)cc2)c(N2CCCCCC2)o1 | 70%
Cc1cc(C)c(NC(=O)CN2c3ccccc3S(=O)(=O)c3ccccc32)c(C)c1 | 124%
COc1ccc(CCNC(=O)C(=O)NCC(c2ccc3c(c2)OCO3)N2CCOCC2)cc1 (centres undefined) | 0% (active)
COc1cc2[nH]c(=O)n(CCCC(=O)N(C)Cc3ccccc3)c(=O)c2cc1OC | 68%
CC(=O)c1cccc(NC(=O)CCn2nc(C)c(S(=O)(=O)N3CCCCC3)c2C)c1 | 159%
COCCn1c(SCC(=O)c2ccccc2)nc2cc(C(=O)NC3CCCC3)ccc2c1=O | 76%
CCS(=O)(=O)NCCc1csc2nc(-c3ccc(C)cc3)nn12 | 59%
COc1cc(NS(=O)(=O)c2cc(Br)cc3c2N(C(C)=O)C(C)C3)cc(OC)c1 (centres undefined) | -3% (active)
CCn1c2ccccc2c2cc(NC(=O)COc3ccc(C)cc3C)ccc21 | 8% (active)
CC(=O)N1c2c(cc(Br)cc2S(=O)(=O)N2CCN(c3cc(C)ccc3C)CC2)CC1C (centres undefined) | 72%
COC(=O)c1sc(-c2ccccc2)cc1NC(=O)Nc1ccc(Cl)cc1 | 4% (active)
Cc1cccc(OCc2cc(=O)n3c4c(sc3n2)CCCC4)c1C | 128%
CCOC(=O)c1c(Oc2ccc(C(C)=O)cc2)nnc(-c2ccccc2)c1-c1ccccc1 | 92%
Cc1ccc2c(c1)-c1c(c(C(=O)NCCc3ccccc3)nn1C)CS2 | 10% (active)
COc1cc2ccccc2cc1C(=O)Nc1cccc(-c2nc3cc(C)ccc3o2)c1C | 75%
COC(=O)c1ccc(NC(=O)CSc2cn(CC(=O)N3CCCCC3)c3ccccc23)cc1 | 89%
CCCN1C(=O)C(NC(=O)c2ccccc2OC)(C(F)(F)F)C(C(=O)OC)=C1C (centres undefined) | 78%
CCOc1ccccc1N(C)C(=O)Cn1cnc2onc(-c3ccc(F)cc3)c2c1=O | 90%

Compound | survival
C=Cc1ccc(Cn2c(=O)cc(C)c3c(C)nn(C)c32)cc1 | 0% (active)
CN=C1SC(CC(=O)NC(N)=O)C(=O)N1C (centres undefined) | 92%
COC(=O)c1cc(-c2ccccc2)sc1N | 116%
CNC(=O)Cn1c(=O)c2cccn2c2ccc(F)cc21 | 85%
Cn1c(C(=O)NCc2ccc(F)cc2)cc2cc(S(=O)(=O)N3CCCCC3)ccc21 | 131%
COc1ccc(CNC(=O)c2ccc(CS(=O)(=O)c3ccccc3OC)o2)cc1 | 76%
CCc1ccc(NC(=O)CN2C(=O)c3ccccc3Sc3ccc(C(=O)N4CCCC4)cc32)cc1 | 82%
CC(C(=O)NCc1ccccc1)n1ccc2cc(S(=O)(=O)N3CCCC3)ccc21 (centres undefined) | -3% (active)
COc1ccccc1NC(=O)CSc1nc(-c2ccccc2F)nc2cc(=O)[nH]n12 | 73%
O=C(CCN1CCCCC1)c1ccccc1 | 92%
Cc1ccc2[nH]c(CSc3nnc(NC(=O)c4ccccc4C)s3)cc(=O)c2c1 | 72%
C=CCN1C(=O)C(C)(C)N(C(C)=O)c2ccccc21 | 121%
CN1CCN(CCCNC(=O)c2cnn(-c3ccc(F)cc3)c2-n2cccc2)CC1 | 84%
CCC(C)S(=O)(=O)c1oc(-c2cccs2)nc1S(=O)(=O)c1ccccc1 (centres undefined) | 16%
CN(C)c1ccc(Nc2ncnc3sc4c(c23)CCCC4)cc1 | 124%
O=C(CSc1nc2nccnc2c(=O)n1CCc1c[nH]c2ccccc12)Nc1ccc(F)cc1 | 42%
Cc1ccc(Nc2c(-c3ccc(C)s3)nc3ccccn23)cc1 | 31%
CCN(CC)C(C)C(=O)Nc1c(C)cccc1C (centres undefined) | 109%
CCOC(=O)CCc1c(C)nc2cc(-c3cc(OC)cc(OC)c3)[nH]n2c1=O | 74%
CC(C)(C)OC(=O)N1CCC(c2c(C(=O)NCCN3CCc4ccccc4C3)cnn2-c2ccc(F)cc2F)CC1 | 81%
Cc1cccc(C)c1NCc1nnc(SCC(N)=O)n1-c1ccccc1 | 110%
Cc1ccc(C)c(S(=O)(=O)NCC(c2ccc(N(C)C)cc2)N2CCOCC2)c1 (centres undefined) | 73%
Cc1ccc(S(=O)(=O)N2CCN(Cc3ccc4c(c3)OCO4)CC2)cc1 | 64%
Cc1ccc(-n2nc(C)c(C(=O)NCCCN3CCN(c4cccc(Cl)c4)CC3)c2-n2cccc2)cc1 | -2% (active)
CCn1c(SCCN2CCCC2)nnc1C1CCCN(C(=O)c2ccc3c(c2)OCO3)C1 (centres undefined) | 114%

Compound | survival
CCOC(=O)C1(CC)C(=O)OC(C(=O)NC2CCCCC2)C1C (centres undefined) | 112%
Cc1nc(-c2cccc(F)c2)sc1CCNC(=O)C(=O)Nc1ccc2c(c1)OCCO2 | 68%
COc1ccc(-c2nc3cc(C(C)C)ccc3o2)cc1NC(=O)COc1ccc(C)cc1C | 59%
Cc1cccc(CNC(=O)c2cnc3c(-c4cccc(C)c4)c(C)nn3c2C)c1 | -1% (active)
CCOc1ccc2nc(N3CCCC(C(=O)Nc4ccc(OC)c(Cl)c4)C3)sc2c1 (centres undefined) | 89%
COc1ccc(CCNC(=O)CCSCc2ccccc2Cl)cc1OC | 88%
COC(=O)c1sc2cccc(F)c2c1S(=O)(=O)Nc1ccc(C)cc1Cl | 63%
CC1=Nc2ccccc2N=C(C)C1 | 115%
CCN(C(=O)CSc1nc(-c2ccccc2)no1)c1cccc(C)c1 | -2% (active)
Nn1cnnc1SCC(=O)N(C1CCCCC1)C1CCCCC1 | 107%
Fc1ccc(-n2ncc3c(NC4CCCCCC4)ncnc32)cc1 | 76%
CCN1CCN(c2cc(C)c3cc(NC(=O)c4cc(Cl)ccc4OC)ccc3n2)CC1 | 2% (active)
O=C1C2c3ccccc3CCN2C(=O)CN1CCc1ccccc1 (centres undefined) | 121%
O=C(NCCc1ccc(Cl)cc1)C(=O)NCC(c1ccco1)S(=O)(=O)c1cccs1 (centres undefined) | -3% (active)
COc1ccc(NC(=O)c2ccc(-c3nc(COc4ccccc4)c(C)o3)cc2)cc1 | 84%
Cc1oc2ncn(CC(C)C)c(=O)c2c1C(=O)NCCCN(C)Cc1ccccc1 | 76%
CCCc1nc2sc3c(N4CCCCC4)ncnc3c2c2c1CCCC2 | 13% (active)
COc1cccc(N2CC(NC(=O)CCCc3ccccc3)CC2=O)c1 (centres undefined) | 88%
CCCCN(CCCNC(=O)CN1N=C(c2ccc(C)cc2)CCC1=O)c1ccccc1 | 101%
O=C(NC1CC(=O)N(c2ccc(Cl)cc2)C1)c1ccc(S(=O)(=O)N2CCOCC2)cc1 (centres undefined) | 91%
Cc1cc(C)nc(NS(=O)(=O)c2ccc(NC(=O)c3ccccc3O)cc2)n1 | 127%
COc1cccc(N2CCN(C(=O)c3cnc4c(-c5ccc(F)cc5)c(C)nn4c3C)CC2)c1 | -6% (active)
Cc1cccc(OCC(=O)N(Cc2cccc(Cl)c2)Cc2ccco2)c1C | 85%
COc1cc(NC(=O)c2cc3c(=O)n(Cc4ccco4)ccc3nc2C)cc(OC)c1OC | 63%
Clc1ccc(-c2nnn3c2nc(N2CCCCC2)c2ccccc23)cc1 | 45%

Compound | survival
Cc1ccc(NC(=O)Cn2c(=O)n(Cc3ccccc3)c(=O)c3sc4ccccc4c32)cc1 | 93%
CCOC(=O)N1CCc2c(sc3c2c(=O)n(Cc2ccccc2)c(=O)n3CC(=O)Nc2ccc(F)cc2)C1 | 87%
CC(=O)N1CCc2cc(S(=O)(=O)C(C)CC(=O)Nc3ccc(Br)c(C)c3)ccc21 (centres undefined) | -6% (active)
COc1ccc(Cn2nnc3c(=O)[nH]c(C4CCN(C(=O)c5ccc(C)cc5)CC4)nc32)cc1OC | 53%
CCOC(=O)c1c(C)[nH]c(C)c1S(=O)(=O)N1CCC(C(=O)Nc2ccc(OCC)cc2)CC1 | -3% (active)
Cc1cc(C)n(C(=O)CCCC(=O)O)n1 | 96%
COC(=O)c1c(NC(=O)c2cccs2)sc2c1C(C(=O)OC)CC2 (centres undefined) | 104%
CCCCN1CC(c2nc3ccccc3n2CCCCOc2cc(C)cc(C)c2)CC1=O (centres undefined) | 14% (active)
COc1cc(SC)ccc1C(=O)N1CCn2c3c(c4cc(C)ccc42)CCCC31 (centres undefined) | 85%
Cc1cccc(NC(=O)c2c(NC(=O)c3ccccc3)sc3c2CCCC3)c1 | 82%
CN(CCCNC(=O)Cn1ncc2c([nH]c3ccccc32)c1=O)Cc1ccccc1 | 73%
Cc1ccc(Nc2nc(C(N)=O)c(NC(=O)c3ccccc3Br)s2)cc1 | 71%
COc1ccc(CCNC(=O)c2cc(-c3ccc(C)cc3)nc3n[nH]c(-c4ccc(F)cc4)c23)cc1OC | 136%
Cc1ccc(C)c(N2CCN(CCCNC(=O)c3ccc4nc(N5CCC(C)CC5)sc4c3)CC2)c1 | 1% (active)
COc1cc(C2c3c(oc4ccccc4c3=O)C(=O)N2c2nncs2)cc(OC)c1OC (centres undefined) | 76%
Cc1ccccc1NS(=O)(=O)c1ccc2[nH]cc(C(=O)N3CCCCC3)c(=O)c2c1 | 68%
Cc1sc2c(c1C)c(=O)n(CCc1ccccc1)c(=O)n2Cc1cccc(F)c1 | 9% (active)
Cc1cc(OCCn2c(C3CC(=O)N(Cc4ccc(F)cc4)C3)nc3ccccc32)ccc1Cl (centres undefined) | -15% (active)
Cc1ccc(-n2nc(-c3ccccc3)c3cnc4cc5c(cc4c32)OCO5)cc1C | 110%
COc1ccccc1C(=O)Nc1c(C(=O)N2CCN(c3ccc(F)cc3)CC2)oc2ccccc12 | -2% (active)
Cc1c(Cl)cccc1NC(=O)Cn1nnc(-c2nc(-c3ccccc3)no2)c1N | 55%
CCc1ccccc1NC(=O)CCNS(=O)(=O)c1ccc2c(c1)CCCC(=O)N2 | 73%
COc1ccc(CCN(Cc2nc3ccccc3c(=O)[nH]2)C(=O)c2ccco2)cc1 | 81%
CCOc1ccc(-c2nc(-c3ccccc3)c(-c3ccccc3)[nH]2)cc1OCC | 163%
